Data reported in PubChem BioAssay AID624483 (NMMLSC, 2012).
Screen size: about 360,000 compounds; about 11,000 (3.1%) were called active. Inconclusive results (about 2%) are left out. No stated cut-off is given here; in the data, active means fluorescence intensity above about 16000; inconclusive means no clear call, values can overlap the other calls; inactive means below that. The full list was thinned out, with actives kept by preference.

Assay: compound fluorescence in toxin protease inhibitor counterscreen, primary screen, artefact control for toxin protease inhibitor project, biochemical, multiplex microsphere, HTS (AID 624483)
Settings: compound autofluorescence counterscreen, microsphere flow cytometry; stronger effect = higher value
In the case of `COC(=O)CCCCC1=CCC2C(=O)C=C(O)C2C1` (centres undefined), the fluorescence intensity is reported as 6010 (inactive). In the case of `CCNC(=O)NC(=O)C(C)OC(=O)c1cc(S(=O)(=O)N2CCCCCC2)ccc1OC` (centres undefined), the fluorescence intensity is reported as 3480 (inactive). In the case of `COc1ccc(N2C(=O)c3ccccc3NC2c2ccc(OC)c(CN3CCOCC3)c2)cc1` (centres undefined), the fluorescence intensity is reported as 4330 (inactive). With `CSCCC(c1nnnn1Cc1ccccc1)N1CCN(C/C=C/c2ccccc2)CC1` (centres undefined) the fluorescence intensity was 6070 (inactive). For `CCOc1ccc(S(=O)(=O)n2ccnc2)c2ccccc12`, the fluorescence intensity was 5760 (inactive). In the case of `CCOC(=O)CN1CCC(c2ccccc2)CC1`, the fluorescence intensity is reported as 2610 (inactive). For `O=c1onc(-c2c(F)cccc2F)n1-c1ccccc1Cl`, the fluorescence intensity was 4210 (inactive). For `Clc1ccc(C2=CSC3=Nc4cccc5cccc(c45)N23)cc1`, the fluorescence intensity was 21800 (active). In the case of `CC1(C)CC(CC(=O)O)C(=O)O1` (centres undefined), the fluorescence intensity is reported as 4100 (inactive). For `COc1ccc(CNc2nc(NCc3ccc(OC)cc3)c3ncn(C4CCCC4)c3n2)cc1`, the fluorescence intensity was 4490 (inactive). In the case of `CCNc1nc(NC(C)C)nc(OCCOC(=O)c2ccccc2)n1`, the fluorescence intensity is reported as 22900 (active). For `CCOC(=O)Cc1csc(NC(=O)CSc2nnc(-c3cccnc3)n2Cc2ccco2)n1`, the fluorescence intensity was 4600 (inactive). In the case of `CCOc1ccc(CCN2C(=S)N([C@@H](CC(C)C)CN3CCC[C@@H]3CN3C(=S)NC[C@@H]3Cc3ccc(O)cc3)C[C@@H]2CC(C)C)cc1`, the fluorescence intensity is reported as 6060 (inactive). In the case of `CCCS(=O)(=O)NC(=O)C1(C)CCCN(C(=O)c2cccs2)C1` (centres undefined), the fluorescence intensity is reported as 3930 (inactive). In the case of `COC(=O)CCSc1nccn1Cc1ccccc1`, the fluorescence intensity is reported as 20500 (active). In the case of `Cc1ccc(CN2CC(N3CCC(Cc4ccccc4)CC3)CS2(=O)=O)cc1` (centres undefined), the fluorescence intensity is reported as 6680 (inactive). For `CN(C)c1nc(N)nc(CSc2ccccn2)n1`, the fluorescence intensity was 19900 (active). With `Cc1ccc2c(=O)oc(N(C)C)nc2c1` the fluorescence intensity was 2560 (inactive). In the case of `O=C(NCCCN1CCOCC1)c1ccc([N+](=O)[O-])cc1[N+](=O)[O-]`, the fluorescence intensity is reported as 4500 (inactive). For `CC(C)Cc1ccc(-c2cc3nc(NCc4cccc(Cl)c4)ccn3n2)cc1`, the fluorescence intensity was 3700 (inactive). In the case of `CN1C[C@@H](CO)O[C@@H](n2cnc3c(N4CCN(CCO)CC4)ncnc32)C1`, the fluorescence intensity is reported as 3470 (inactive). For `CS(=O)(=O)/C(C#N)=C/c1cccn1S(=O)(=O)c1ccc([N+](=O)[O-])cc1`, the fluorescence intensity was 5100 (inactive). In the case of `CCCn1nc(C(=O)N2CCCc3ccccc32)c2ccccc2c1=O`, the fluorescence intensity is reported as 4370 (inactive). For `Oc1ccc(Cl)cc1/C=N/c1nc2ccccc2[nH]1`, the fluorescence intensity was 22500 (active). In the case of `CCOC(=O)N1CCN(C(=O)c2cn(C)c3ccc(S(=O)(=O)N4CCCC4)cc3c2=O)CC1`, the fluorescence intensity is reported as 19900 (active). With `COCCCn1c(Cc2csc(Nc3cccc(Cl)c3)n2)nnc1SCC(=O)OC1CCCCC1` the fluorescence intensity was 3010 (inactive). For `CCCOc1ccc(F)cc1-c1cc(C(=O)Nc2ccc(F)c(Cl)c2)[nH]n1`, the fluorescence intensity was 3800 (inactive). For `CCC1(C)N(O)C(C)(C)C(c2ccc(OC)cc2)=[N+]1[O-]` (centres undefined), the fluorescence intensity was 5620 (inactive). In the case of `CC(C)CCOc1ccc(C(=O)Nc2cc(S(=O)(=O)N3CCOCC3)ccc2N2CCOCC2)cc1`, the fluorescence intensity is reported as 3010 (inactive). For `CC1CCc2c(sc3nc4n(c(=O)c23)CCS4)C1` (centres undefined), the fluorescence intensity was 8310 (inactive). In the case of `COc1ccc(C)cc1S(=O)(=O)NCCc1ccccc1`, the fluorescence intensity is reported as 11800 (inactive). With `CCN(CC)c1ccc(NC(=O)CCc2nnc3ccc(N4CCCCC4)nn23)c(C)c1` the fluorescence intensity was 4470 (inactive). In the case of `Cn1nnnc1SCC(=O)N1CCN(C(c2ccccc2)c2ccccc2)CC1`, the fluorescence intensity is reported as 3570 (inactive). With `CCOC(=O)Cn1c(SC)nc2sc3c(c2c1=O)CC(C)(C)OC3` the fluorescence intensity was 6860 (inactive). For `COc1ccc(C2=NOC3(CC(=O)N(c4ccc(Cl)cc4)C3=O)C2)c(OC)c1` (centres undefined), the fluorescence intensity was 20500 (active). For `CCOC(=O)CNC(=O)CN1C(=O)CCSc2ccccc21`, the fluorescence intensity was 20800 (active). For `CCc1ccccc1NC(=O)CN1CCN(C(=O)c2cc(C3CC3)nn2-c2ccccc2)CC1`, the fluorescence intensity was 3950 (inactive). With `O=C(c1ccc(Cl)cc1)c1ccc(OCC(O)CN2CCCCC2)cc1` (centres undefined) the fluorescence intensity was 4210 (inactive). For `CCCCCC(=O)N1CCN(S(=O)(=O)c2ccc3c(c2)OCCCO3)CC1`, the fluorescence intensity was 5990 (inactive). With `Cc1ccc(NC(=O)NC(=O)c2ccccc2)cc1F` the fluorescence intensity was 4110 (inactive). In the case of `CC(C)N1CCC(=NNc2ccc([N+](=O)[O-])cc2S(=O)(=O)N2CCOCC2)CC1`, the fluorescence intensity is reported as 3480 (inactive). For `Cc1cc(C)cc(-c2nnc(SCC(=O)NC3CC3)o2)c1`, the fluorescence intensity was 8900 (inactive). In the case of `CCOc1ccc(-c2noc(CCC(=O)NC3CCCC3)n2)cc1OC`, the fluorescence intensity is reported as 4230 (inactive). For `O=C(NCc1ccco1)C1CCCN(S(=O)(=O)c2ccccc2)C1` (centres undefined), the fluorescence intensity was 21200 (active). In the case of `O=C(NCc1ccco1)c1cccc(-c2ccc3nncn3c2)c1`, the fluorescence intensity is reported as 3920 (inactive). With `O=C(CSc1nc2ccccc2c(=O)n1Cc1ccc(F)cc1)NCC1CCCO1` (centres undefined) the fluorescence intensity was 6760 (inactive). In the case of `O=C(c1ccc2c(c1)N(Cc1ccc(F)cc1)C(=O)CS2)N1CCOCC1`, the fluorescence intensity is reported as 23800 (active). In the case of `O=C(OCCN1C(=O)c2ccccc2C1=O)Oc1ccccc1`, the fluorescence intensity is reported as 4060 (inactive). With `Nc1cc(N)nc(SCc2ccc(Cl)cc2)n1` the fluorescence intensity was 4250 (inactive). For `CCCCC[C@H](C)N1C[C@@H](COCc2ccccc2)Oc2cc(N3CCC[C@@H]3CO)ccc2S1(=O)=O`, the fluorescence intensity was 5890 (inactive). In the case of `CC1CC(C)CN(CCCNC(=O)c2csc3c2CCCCC3)C1` (centres undefined), the fluorescence intensity is reported as 5260 (inactive). With `CCOC(=O)CSc1nc2c(c(=O)n(Cc3ccccc3Cl)c(=O)n2C)n1C` the fluorescence intensity was 4690 (inactive). In the case of `CCOc1c(Nc2cccc(Cl)c2)c(=O)c1=O`, the fluorescence intensity is reported as 4070 (inactive). For `CCCC(C)n1[nH]c(=O)c2c1NC(=O)CSC2c1ccc(OC)c(OC)c1` (centres undefined), the fluorescence intensity was 20600 (active). With `CCCNC(=O)C1(C)CCN(C(=O)c2ccc(F)cc2Cl)C1` (centres undefined) the fluorescence intensity was 2840 (inactive). With `O=C(NCCS(=O)(=O)N1CCN(c2ccc(F)cc2)CC1)c1ccc2c(c1)OCO2` the fluorescence intensity was 4110 (inactive). For `O=C(O)c1ccc(F)c(S(=O)(=O)Nc2ccccc2)c1`, the fluorescence intensity was 9990 (inactive). With `Nn1c(SCC(=O)Nc2nccs2)nnc1-c1ccco1` the fluorescence intensity was 6070 (inactive). For `COc1ccc(CCN(C(=O)COc2ccccc2)c2nc(-c3ccccc3)cs2)cc1OC`, the fluorescence intensity was 21300 (active). With `CC1(C(=O)NCc2ccc3c(c2)OCO3)CCN1CCc1ccccc1` (centres undefined) the fluorescence intensity was 3940 (inactive). In the case of `CCc1c(C)nc2ncnn2c1N1CCC(C(=O)NCc2ccc3c(c2)OCO3)CC1`, the fluorescence intensity is reported as 20900 (active). With `Cc1ccc(-c2nnc(SCC(=O)N/N=C/c3cccs3)n2-c2ccc(C)cc2)cc1` the fluorescence intensity was 2620 (inactive). For `O=C(COc1ccc2oc3c(c2c1)CCCC3)Nc1ccccn1`, the fluorescence intensity was 3750 (inactive). In the case of `C[C@H](NC(=O)OC(C)(C)C)c1nnc(SCC(=O)Nc2ccc(Br)cc2)o1`, the fluorescence intensity is reported as 16800 (active). In the case of `O=C(NNS(=O)(=O)c1c(F)cc(F)c(Cl)c1F)C12CC3CC(CC(C3)C1)C2`, the fluorescence intensity is reported as 4000 (inactive). For `CCOc1ccc(C(=O)Nc2cccc(SC)c2)cc1`, the fluorescence intensity was 2060 (inactive). With `COc1ccc(C(=O)CCC(=O)Nc2cccnc2)c(OC)c1` the fluorescence intensity was 5960 (inactive). With `Cc1ccc(C(=O)N2CCCc3ccccc32)c(Cl)c1` the fluorescence intensity was 3770 (inactive). In the case of `CN(C)C(CNC(=O)CCCOc1ccccc1)c1ccco1` (centres undefined), the fluorescence intensity is reported as 22900 (active). For `COc1ccc(/C=N/Nc2ncnc3sc4c(c23)CCCC4)cc1O`, the fluorescence intensity was 1980 (inactive). For `CCCS(=O)(=O)N1CCCC(C(=O)NCc2ccco2)C1` (centres undefined), the fluorescence intensity was 2870 (inactive). For `O=C(Nc1c(-c2ccccc2)nc2c(Br)cc(Br)cn12)c1ccco1`, the fluorescence intensity was 3100 (inactive). With `CCCCn1c(O)c(C(CC)=NCc2ccco2)c(=O)[nH]c1=O` the fluorescence intensity was 22200 (active). For `COc1cc(N2CCCC2)c(OC)cc1/C=C(/C#N)c1cccc(Br)c1`, the fluorescence intensity was 20000 (active). For `Clc1ccc2c(c1)C1=C(C(c3ccncc3)O2)C(c2ccc(Br)cc2)n2ncnc2N1` (centres undefined), the fluorescence intensity was 16600 (active). With `CCOC(=O)N1C(=O)C[C@](Sc2ccc(C)cc2)(C(=O)OC)[C@H]1c1ccccc1` the fluorescence intensity was 5390 (inactive). With `CCN(CC)C(=O)CSc1nnc(-c2cnccn2)n1-c1ccc(C)cc1` the fluorescence intensity was 23200 (active). In the case of `COc1ccc(-c2cc(=O)oc3cc(OC(C)C(=O)Nc4ccc(CN5CCOCC5)cc4)ccc23)cc1` (centres undefined), the fluorescence intensity is reported as 5340 (inactive). With `CCOc1ccc(NC(=O)c2ccc(NC(=O)C3CCCO3)cc2)cc1` (centres undefined) the fluorescence intensity was 5940 (inactive). For `COc1ccccc1-n1ccnc1SCC(=O)NC(C)(C)C`, the fluorescence intensity was 3990 (inactive). For `CC1(C(=O)NS(=O)(=O)c2ccccc2)CCN1C(=O)Cc1ccc(-c2ccccc2)cc1` (centres undefined), the fluorescence intensity was 3470 (inactive). With `COC(=O)c1ccc(CSc2nncn2N)cc1` the fluorescence intensity was 4020 (inactive). With `COc1ccccc1Cc1c(-c2ccc(Cl)cc2)nc2c3ccccc3ccn12` the fluorescence intensity was 6870 (inactive). With `Cc1sc(NC(=O)c2ccc3ncsc3c2)c(C(N)=O)c1C` the fluorescence intensity was 5240 (inactive). For `COc1cccc(CNc2nc3cc(-c4csc5ccccc45)sc3c(=O)n2C)c1`, the fluorescence intensity was 4090 (inactive). With `CCCC/S(C)=N/S(=O)(=O)c1ccc(C)cc1` (centres undefined) the fluorescence intensity was 1940 (inactive). For `CCOC(=O)C1CCN(C(=O)COc2cccc3ccccc23)CC1`, the fluorescence intensity was 5570 (inactive). With `CN(C)C(CNC(=O)c1cccc(C#N)c1)c1ccco1` (centres undefined) the fluorescence intensity was 3360 (inactive). In the case of `Cc1nc2nc(C)c(CCC(=O)N3CCN(c4ccccc4)CC3)c(C)n2n1`, the fluorescence intensity is reported as 8430 (inactive). With `CCCCCCN1CCN(C2CN(Cc3cn(CCCCCC)nn3)S(=O)(=O)C2)CC1` (centres undefined) the fluorescence intensity was 5850 (inactive). In the case of `CCCCc1cc(=O)oc2cc(C)cc(OCc3nn[nH]n3)c12`, the fluorescence intensity is reported as 2630 (inactive). For `c1ccc(-c2ccnc3nc(-n4cccc4)nn23)cc1`, the fluorescence intensity was 16400 (active). In the case of `CC(=O)Nc1c(-c2ccc(C)cc2)nc2ccc(Cl)cn12`, the fluorescence intensity is reported as 2860 (inactive). For `Cc1[nH]c2ccccc2c1CCN(Cc1cccs1)C(=S)NC(C)(C)C`, the fluorescence intensity was 4220 (inactive). With `CCOC(=O)NNc1cc(C(F)(F)F)ccn1` the fluorescence intensity was 3590 (inactive). In the case of `O=C1OCCOC2CCCc3oc(-c4ccccc4)c1c32` (centres undefined), the fluorescence intensity is reported as 5740 (inactive). For `CS(=O)(=O)N(CC(=O)N1CCc2ccccc2C1)c1ccc(Br)cc1`, the fluorescence intensity was 4000 (inactive). For `CCS(=O)(=O)Nc1cc(C(=O)OC)ccc1C(=O)OC`, the fluorescence intensity was 20300 (active). For `Cc1cccc(N=C2NC(=O)CS2)c1C`, the fluorescence intensity was 7480 (inactive).
